Assay [1] is described as follows: NCI Yeast Anticancer Drug Screen. Data for the rad50 strain (AID 155).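 Also: 0% = growth of vehicle-only cultures of the same strain.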 The conditions noted are these: S. cerevisiae rad50 strain growth inhibition, stronger effect = higher value. The essentials: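 Compounds were tested on a yeast strain with an engineered DNA damage repair alteration; the reported value is growth inhibition normalised to vehicle treatment.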
A short description of assay [2]: NCI Yeast Anticancer Drug Screen. Data for the mec2-1 strain (AID 157). The conditions noted are these: S. cerevisiae mec2-1 strain, stronger effect = higher value. The essentials:
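Vehicle-treated cultures served as reference for growth inhibition of compound-exposed mec2-1 yeast.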

A short description of assay [3]: NCI Yeast Anticancer Drug Screen. Data for the sgs1 mgt1 strain (AID 161).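 Also: 0% = growth of cultures given vehicle only.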 The note with it: S. cerevisiae sgs1 mgt1 strain, stronger effect = higher value. The essentials: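 Test agents were incubated with a DNA-repair-mutant yeast strain. Growth was then read and compared against vehicle-treated controls.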
A short description of assay [4]: NCI Yeast Anticancer Drug Screen. Data for the cln2 rad14 strain (AID 165).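 Also: 0% = growth equal to vehicle treated cultures.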 The note with it: S. cerevisiae cln2 rad14 strain, stronger effect = higher value. A digest of the protocol:
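Each compound was tested on cln2 rad14 yeast. Inhibition of growth was calculated against vehicle-exposed controls.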

A short description of assay [5]: NCI Yeast Anticancer Drug Screen. Data for the bub3 strain (AID 167). The note with it: S. cerevisiae bub3 mutant strain, stronger effect = higher value. A digest of the protocol:
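Growth of a checkpoint-deficient yeast mutant is measured after compound exposure. Values represent inhibition relative to vehicle.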

The nature of assay [6]: NCI Yeast Anticancer Drug Screen. Data for the mlh1 rad18 strain (AID 175). The conditions noted are these: S. cerevisiae mlh1 rad18 strain growth inhibition, stronger effect = higher value. The essentials: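 Vehicle-treated cultures served as the reference for growth inhibition in a yeast strain carrying DNA damage repair alterations exposed to each compound.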
The mark [7] stands for this setting: at 5.0 µM (retest, dose inferred, filed as 0.5).
[8] abbreviates: at 50.0 µM (retest, dose inferred, filed as 5.0).

Values joined by “and” are separate entries in the source; they are usually repeats but may differ in a detail not shown here. Identical values can stand only once. The panel holds about 79,000 compounds, 15% with a hit somewhere; the sample as a whole holds those more often. The source holds several records for some structures; these can differ, active in one and inactive in another. Active and inactive are the calls of the source. Rule as the data show it: active = growth inhibition above about 70%; inactive = the rest.

`C=CCOC(=O)c1ccc(C(=O)OCC=C)cc1`: the growth inhibition in assay [1] (setting [7]) was -5% (inactive); in assay [1] (setting [8]), -77% (inactive); in assay [1] (at 50.0 µM), 50.6% (inactive); in assay [2] (setting [7]) it was -11% (inactive); in assay [2] (setting [8]) it was -32% (inactive); in assay [2] (at 50.0 µM), 52.2% (inactive). Also, the growth inhibition in assay [3] (setting [7]) is -1% (inactive); in assay [3] (setting [8]), -13% (inactive); in assay [3] (at 50.0 µM) it was 78.5% (active); in assay [4] (setting [7]) it was 4% (inactive); in assay [4] (setting [8]), -26% (inactive); in assay [4] (at 50.0 µM) it was 39.4% (inactive). In addition, the growth inhibition in assay [5] (setting [7]) is 6% (inactive); in assay [5] (setting [8]), -53% (inactive); in assay [5] (at 50.0 µM), 44.8% (inactive); in assay [6] (setting [7]) it was 0% (inactive); in assay [6] (setting [8]) it was -41% (inactive); in assay [6] (at 50.0 µM), 64.3% (inactive).

With `O=C(c1ccc(Cl)cc1)C(O)c1ccc(Cl)cc1` (stereo unspecified), the growth inhibition in assay [1] (setting [7]) is -2% (inactive) and 10% (inactive); in assay [1] (setting [8]), 27% (inactive) and 74% (active); in assay [1] (at 50.0 µM) it was 34.2% (inactive); in assay [2] (setting [7]), -9% (inactive) and -3% (inactive); in assay [2] (setting [8]), 14% (inactive) and 35% (inactive); in assay [2] (at 50.0 µM), 12.4% (inactive). Moreover, the growth inhibition in assay [3] (setting [7]) is -2% (inactive) and 4% (inactive); in assay [3] (setting [8]) it was 79% (active) and 82% (active); in assay [3] (at 50.0 µM), 55.1% (inactive); in assay [4] (setting [7]), -8% (inactive) and 7% (inactive); in assay [4] (setting [8]), 67% (inactive) and 28% (inactive); in assay [4] (at 50.0 µM), 36% (inactive). Moreover, the growth inhibition is -10% (inactive) and -1% (inactive) in assay [5] (setting [7]); 20% (inactive) and 45% (inactive) in assay [5] (setting [8]); 65.8% (inactive) in assay [5] (at 50.0 µM); -6% (inactive) and -12% (inactive) in assay [6] (setting [7]); 53% (inactive) and 49% (inactive) in assay [6] (setting [8]); 62.3% (inactive) in assay [6] (at 50.0 µM).

For the molecule `CCn1c(-c2c(Cl)cc(O)cc2Cl)cc2c(Cl)cc(O)cc21`, the growth inhibition in assay [1] (setting [7]) is 64% (inactive); in assay [1] (setting [8]), 99% (active); in assay [1] (at 50.0 µM), 98.1% (active); in assay [2] (setting [7]), 97% (active); in assay [2] (setting [8]), 99% (active); in assay [2] (at 50.0 µM), 99% (active). Besides, the growth inhibition in assay [3] (setting [7]) is 17% (inactive); in assay [3] (setting [8]), 98% (active); in assay [3] (at 50.0 µM), 98.5% (active); in assay [4] (setting [7]), 13% (inactive); in assay [4] (setting [8]), 98% (active); in assay [4] (at 50.0 µM), 98.5% (active). Moreover, the growth inhibition is 11% (inactive) in assay [5] (setting [7]); 96% (active) in assay [5] (setting [8]); 98% (active) in assay [5] (at 50.0 µM); 22% (inactive) in assay [6] (setting [7]); 94% (active) in assay [6] (setting [8]); 98.6% (active) in assay [6] (at 50.0 µM).

`Nc1ccc(N=Nc2ccccc2)c(N)n1`: the growth inhibition in assay [1] (setting [7]) is -166% (inactive); in assay [1] (setting [8]), -14% (inactive); in assay [1] (at 50.0 µM) it was 38.1% (inactive) and 16.4% (inactive); in assay [2] (setting [7]), -54% (inactive); in assay [2] (setting [8]), -20% (inactive); in assay [2] (at 50.0 µM) it was 30.4% (inactive) and 10.7% (inactive). Moreover, the growth inhibition in assay [3] (setting [7]) was -73% (inactive); in assay [3] (setting [8]) it was 4% (inactive); in assay [3] (at 50.0 µM), 28.6% (inactive) and 5.05% (inactive); in assay [4] (setting [7]) it was -72% (inactive); in assay [4] (setting [8]) it was 10% (inactive); in assay [4] (at 50.0 µM), 9.05% (inactive) and 19.2% (inactive). The growth inhibition in assay [5] (setting [7]) was -71% (inactive); in assay [5] (setting [8]), -26% (inactive); in assay [5] (at 50.0 µM), 27.2% (inactive) and 3.75% (inactive); in assay [6] (setting [7]), -130% (inactive); in assay [6] (setting [8]), -25% (inactive); in assay [6] (at 50.0 µM), 57.1% (inactive) and 7.85% (inactive).

Regarding `CCCCCCCCCCCCCCCCCC(=O)OC(Cc1ccccc1)C(=O)O` (stereo unspecified), the growth inhibition in assay [1] (setting [7]) is 1% (inactive); in assay [1] (setting [8]), -2% (inactive); in assay [1] (at 50.0 µM), 33.9% (inactive); in assay [2] (setting [7]) it was 1% (inactive); in assay [2] (setting [8]) it was 2% (inactive); in assay [2] (at 50.0 µM), 18% (inactive). Further, the growth inhibition in assay [3] (setting [7]) is 1% (inactive); in assay [3] (setting [8]), -15% (inactive); in assay [3] (at 50.0 µM), 15.7% (inactive); in assay [4] (setting [7]), 2% (inactive); in assay [4] (setting [8]), -9% (inactive); in assay [4] (at 50.0 µM), 26.2% (inactive). Further, the growth inhibition in assay [5] (setting [7]) is 1% (inactive); in assay [5] (setting [8]) it was 2% (inactive); in assay [5] (at 50.0 µM), 35.7% (inactive); in assay [6] (setting [7]), 0% (inactive); in assay [6] (setting [8]), -1% (inactive); in assay [6] (at 50.0 µM), 32.9% (inactive).

`Cc1c(OCc2cccc3ccccc23)ccc2c(=O)cc(SCCN3CCOCC3)oc12`: the growth inhibition in assay [1] (setting [7]) is 10% (inactive); in assay [1] (setting [8]) it was 25% (inactive); in assay [1] (at 50.0 µM), 65.7% (inactive); in assay [2] (setting [7]) it was -1% (inactive); in assay [2] (setting [8]) it was 13% (inactive); in assay [2] (at 50.0 µM), 30.2% (inactive). The growth inhibition in assay [3] (setting [7]) was 6% (inactive); in assay [3] (setting [8]) it was 49% (inactive); in assay [3] (at 50.0 µM), 83% (active); in assay [4] (setting [7]), 5% (inactive); in assay [4] (setting [8]), 37% (inactive); in assay [4] (at 50.0 µM), 25.1% (inactive). Also, the growth inhibition in assay [5] (setting [7]) was 7% (inactive); in assay [5] (setting [8]), 47% (inactive); in assay [5] (at 50.0 µM), 13.6% (inactive); in assay [6] (setting [7]), 7% (inactive); in assay [6] (setting [8]), 35% (inactive); in assay [6] (at 50.0 µM), 73.3% (active).

Turning to `Cc1cccc2c1Oc1cc(Cl)ccc1C2NC(=O)CCN1CCCCC1` (stereo unspecified), the growth inhibition in assay [1] (setting [7]) was -22% (inactive); in assay [1] (setting [8]) it was 24% (inactive); in assay [1] (at 50.0 µM) it was 85.2% (active); in assay [2] (setting [7]), -12% (inactive); in assay [2] (setting [8]) it was 3% (inactive); in assay [2] (at 50.0 µM), 25.9% (inactive). Further, the growth inhibition is -6% (inactive) in assay [3] (setting [7]); 21% (inactive) in assay [3] (setting [8]); 86.3% (active) in assay [3] (at 50.0 µM); 27% (inactive) in assay [4] (setting [7]); 26% (inactive) in assay [4] (setting [8]); 65.7% (inactive) in assay [4] (at 50.0 µM). Besides, the growth inhibition in assay [5] (setting [7]) was 16% (inactive); in assay [5] (setting [8]), 20% (inactive); in assay [5] (at 50.0 µM) it was -14.7% (inactive); in assay [6] (setting [7]), 14% (inactive); in assay [6] (setting [8]), 57% (inactive); in assay [6] (at 50.0 µM), 69.1% (inactive).

The values are drawn from PubChem BioAssay (NCI).
